# According to PubChem BioAssay AID602454 (National Center for Advancing Translational Sciences (NCATS), 2012):
# Results filed as inconclusive are left out. Activity calls are given as the source filed them. No rule for the calls is given here.
# Assay: qHTS Assay for Inhibitors of Influenza NS1 Protein Function: Viral Replication TCID50
# Conditions: Influenza virus replication in cells, at 10 µM, stronger effect = lower value
# Excerpt: Influenza is a world-wide public health problem and emerging forms of the virus have the potential to cause a pandemic of equal or greater magnitude to the outbreaks recorded in 1918, 1957 or 1968. Vaccine development is proceeding and there also exist two classes of anti-influenza compounds. However these therapeutic modalities are neither fully effective nor widely enough available to fulfill global needs. In addition their potential usefulness against newly emergent strains is not known. Efforts are needed to develop novel agents against influenza virus, including broad-spectrum agents. Identification of small molecules that inhibit NS1 function either directly or by interfering with specific cellular pathways may be a key to increasing our defense against the virus.
# We have miniaturized and optimized a cell based assay in which NS1 from influenza A is expressed in the budding yeast S. cerevisiae. NS1 is a multi-functional protein that counters the host innate immune response and facilitates viral versus cellular gene expression. Expression of NS1 causes a pronounced slow growth phenotype in yeast due to its intrinsic molecular activities. Small molecules that suppress the slow growth phenotype can be identified by a straightforward growth recovery assay using optical density (OD) as the measurement. The same yeast strain not expressing NS1 was used as positive control in the yeast growth recovery assay.
# Hits resulting from the primary screen and other follow-up screens, were tested in two concentrations in this viral replication assay.
# NIH Chemical Genomics Center [NCGC]
# NIH Molecular Libraries Probe Centers Network [MLPCN]
# Assay Submitter (PI): Daniel Engel, University of Virgina
# Cell monolayers were infected at an m.o.i. of 0.1 for 48 h in the presence or absence of the compound, which was added at the beginning of infection. Virus titres were determined by TCID50 analysis (Reed, L. J. & Muench, H. (1938). A simple method of estimating fifty per cent endpoints. Am J Epidemiol 27, 493-497)
row,Compound,viral titer (log10 TCID50)
1,COc1cc(-c2c(C#N)c(N)nc3c2c(C)nn3-c2ccc(Cl)cc2)cc(OC)c1OC,9 (active)
2,COc1ccc(-c2ccnc3c2c(C)nn3-c2ccc(F)cc2)cc1,8.33 (active)
3,COc1ccc(-c2c(C#N)c(=O)[nH]c3c2c(C)nn3-c2ccccc2)cc1OC,8.66 (active)
4,Cc1nn(-c2ccc(F)cc2)c2nc(N)c(C#N)c(-c3ccc(O)c(O)c3)c12,7.66 (active)
5,COc1cc(-c2c(C#N)c(N)nc3c2c(C)nn3-c2ccc(C)c(C)c2)ccc1O,8.5 (active)
6,CCOc1cc(-c2c(C#N)c(=O)[nH]c3c2c(C)nn3-c2ccc(F)cc2)ccc1O,8.66 (active)
7,COc1cc(-c2c3c(C)nn(-c4ccccc4)c3nc3[nH]c(=O)[nH]c(=O)c23)cc(OC)c1O,8.33 (active)
8,COc1cc(-c2ccnc3c2c(C)nn3-c2ccccc2)ccc1O,9 (active)
9,Cc1nn(-c2ccccc2)c2nc3[nH]c(=O)[nH]c(=O)c3c(-c3ccc4c(c3)OCO4)c12,8.33 (active)
10,COc1ccc(-c2c(C#N)c(N)nc3c2c(C)nn3-c2ccccc2)cc1OC,8.66 (active)

# Same assay, conditions: Influenza virus replication in cells, viral titer, at 5 µM, stronger effect = lower value
row,Compound,viral titer (log10 TCID50)
1,COc1cc(-c2c(C#N)c(N)nc3c2c(C)nn3-c2ccc(Cl)cc2)cc(OC)c1OC,9
2,COc1ccc(-c2ccnc3c2c(C)nn3-c2ccc(F)cc2)cc1,9
3,COc1ccc(-c2c(C#N)c(=O)[nH]c3c2c(C)nn3-c2ccccc2)cc1OC,9
4,Cc1nn(-c2ccc(F)cc2)c2nc(N)c(C#N)c(-c3ccc(O)c(O)c3)c12,8.5
5,COc1cc(-c2c(C#N)c(N)nc3c2c(C)nn3-c2ccc(C)c(C)c2)ccc1O,8.66
6,CCOc1cc(-c2c(C#N)c(=O)[nH]c3c2c(C)nn3-c2ccc(F)cc2)ccc1O,9
7,COc1cc(-c2c3c(C)nn(-c4ccccc4)c3nc3[nH]c(=O)[nH]c(=O)c23)cc(OC)c1O,8.66
8,COc1cc(-c2ccnc3c2c(C)nn3-c2ccccc2)ccc1O,9
9,Cc1nn(-c2ccccc2)c2nc3[nH]c(=O)[nH]c(=O)c3c(-c3ccc4c(c3)OCO4)c12,8.66
10,COc1ccc(-c2c(C#N)c(N)nc3c2c(C)nn3-c2ccccc2)cc1OC,9
